Measurements: PMC7819943, “Rice protein-binding microarrays: a tool to detect cis-acting elements near promoter regions in rice”
Whole data set: some 35,000 sequences, median “fluorescence intensity (a.u.)” near 10,000, cut for the highest 2% near 52,000. For the sample, the highest values were picked, then their nearest neighbours and some sequences at random.

Biological target: T1, OsWOX13 (Oryza sativa, UniProt Q5QMM3 1-267)
T1 sequence: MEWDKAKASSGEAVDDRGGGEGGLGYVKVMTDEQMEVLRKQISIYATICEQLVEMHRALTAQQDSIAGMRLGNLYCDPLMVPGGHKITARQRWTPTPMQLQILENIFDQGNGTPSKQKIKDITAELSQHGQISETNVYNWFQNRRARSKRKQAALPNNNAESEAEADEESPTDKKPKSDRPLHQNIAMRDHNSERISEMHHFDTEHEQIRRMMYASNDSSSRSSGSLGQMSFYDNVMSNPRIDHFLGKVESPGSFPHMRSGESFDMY
Experiment: protein-binding microarray (RPBM); PBS, 2% BSA, 51.3 ng/ul salmon testes DNA, 50 uM zinc acetate, 200 nM TF, 25 C, 1 h; high values mean tight binding
Settings: protein: recombinant; tags: N-terminal polyhistidine and DsRed monomer fusion (pET32a); label: CyDye5-dUTP incorporated in the synthesized complementary strand; 3' TTTTT single-stranded linker to array surface; dsDNA, one strand shown
How it was run: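 Binding signal is defined as the fluorescence intensity of each feature in arbitrary units, read on an Axon 4000B scanner. Transcription factors with N-terminal polyhistidine and DsRed fusions came from E. coli BL21-CodonPlus and were purified on Ni–NTA. They were incubated at 200 nM for 1 h at 25 °C on a custom Agilent array that had been made double-stranded with Cy5-dUTP, with 50 µM zinc acetate present, and the array was washed.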

| Sequence | binding signal |
| --- | --- |
| AATCTCAAATTGAATCCATTTTATTTGATGACGATTTATTCGGAGTCACCTAGTGCAG | 9810 fluorescence intensity (a.u.) |
| TAAGTAATTGATTGGTAGCCAGCTTCTAACTTCTAGCTTACGGAGTCACCTAGTGCAG | 63600 fluorescence intensity (a.u.) |
| TTGATTGATGGGTAGTAAGGAAACCTTTTGAATGAGTGGTCGGAGTCACCTAGTGCAG | 64700 fluorescence intensity (a.u.) |
| CAGTGTGATTTAAGAATTTTCAACTGTAAAAGAATAGGAGCGGAGTCACCTAGTGCAG | 10000 fluorescence intensity (a.u.) |
| AGCCACGCAATCAATTAAATAATTAAGATAGGTACACGTGCGGAGTCACCTAGTGCAG | 26400 fluorescence intensity (a.u.) |
| GAATTAGCTTGATTGACAGAAACAAATGGCTACAACTACACGGAGTCACCTAGTGCAG | 50600 fluorescence intensity (a.u.) |
| GATGATGGATTGGAAAGGCAAGTAAGCTGGAGTAGGTGGTCGGAGTCACCTAGTGCAG | 38000 fluorescence intensity (a.u.) |
| AGCTGATCTATCCAAATTGGTGAAACTAATTGTAAATTCTCGGAGTCACCTAGTGCAG | 11000 fluorescence intensity (a.u.) |
| TGGTATTTAATTATTTGTTAGAGTCATCATTGGTCTATAACGGAGTCACCTAGTGCAG | 8940 fluorescence intensity (a.u.) |
| TTAAATGATAGAAATACAATTATTACGGAATAGAATGTAGCGGAGTCACCTAGTGCAG | 29100 fluorescence intensity (a.u.) |
| TGTCCTCCTGCTCCTGATTGGATCGGTAGAAAGGTGGCGGCGGAGTCACCTAGTGCAG | 11000 fluorescence intensity (a.u.) |
| GATATTAGATTGGCTATAGATGAATTGGAGTTAGTAGTGGCGGAGTCACCTAGTGCAG | 52700 fluorescence intensity (a.u.) |
| CCTAATTACGCCATGATTTGATAATATGATGCTACAATAACGGAGTCACCTAGTGCAG | 39600 fluorescence intensity (a.u.) |
| GCCAAATTAGATGGAAAGTTGGTTATATAGGTGTTTATATCGGAGTCACCTAGTGCAG | 29100 fluorescence intensity (a.u.) |
| TCTTTGATTGGTGGCGGTGTTGAATTGAATTGAATTGATCCGGAGTCACCTAGTGCAG | 46300 fluorescence intensity (a.u.) |
| CTATATAAAACTGATTGATTCATATTACTACGACGTTTTACGGAGTCACCTAGTGCAG | 6690 fluorescence intensity (a.u.) |
| AGCCCCTAAGCCAATCAATTAGCAGGCATCTTTACTCCTACGGAGTCACCTAGTGCAG | 18500 fluorescence intensity (a.u.) |
| ATTGATCAATCGATCAATCCCTCCTTCCCCATCCAATCCTCGGAGTCACCTAGTGCAG | 4160 fluorescence intensity (a.u.) |
| TCTAGCTATTAATTTGCTCTCATTTATAACTTAGCCGCTACGGAGTCACCTAGTGCAG | 6390 fluorescence intensity (a.u.) |
| GACAGATTAATTAAAGAATCATCATTACTGCGATGCGACCCGGAGTCACCTAGTGCAG | 16600 fluorescence intensity (a.u.) |
| AATTAATCATGCAATAAAACAAATTTCGTTTTGCGTGCTACGGAGTCACCTAGTGCAG | 6310 fluorescence intensity (a.u.) |

| Sequence | binding signal |
| --- | --- |
| GGCCTAATTCATTGACGGGAACTAAGTGGGCTGAATTCGTCGGAGTCACCTAGTGCAG | 7250 fluorescence intensity (a.u.) |
| CATATTAATTGTTAAAGTTGTCATCATCCAAATTGTTATACGGAGTCACCTAGTGCAG | 11100 fluorescence intensity (a.u.) |
| TAATCGTATTAATTGATCAACAGGCTAGGCCAGCCAAACACGGAGTCACCTAGTGCAG | 13200 fluorescence intensity (a.u.) |
| TAGATTGATCGGACTAACCACCCCATTTTACACCATTTGCCGGAGTCACCTAGTGCAG | 20900 fluorescence intensity (a.u.) |
| GATAAATTGACAATATTACCAAAATTTTAGTAAGATTGGCCGGAGTCACCTAGTGCAG | 64900 fluorescence intensity (a.u.) |
| CAAATGTAATTTCGCACTATTCTTATCTAATGTTTGACATCGGAGTCACCTAGTGCAG | 4370 fluorescence intensity (a.u.) |
| GAAATTAATTTTAATAGTGTTTTCATATTATTTCCATGCGCGGAGTCACCTAGTGCAG | 46500 fluorescence intensity (a.u.) |
| TCAAACAAACCAATCAATCAATCAATCAGGGGATTCTTACCGGAGTCACCTAGTGCAG | 42300 fluorescence intensity (a.u.) |
| GAAGTGATTGATATTTGAGCAATTAGTCCGTTGTCAGGGTCGGAGTCACCTAGTGCAG | 62400 fluorescence intensity (a.u.) |
| TCTTGACACCGGCCGGATTGATCTATCATCCATCCATCGACGGAGTCACCTAGTGCAG | 12300 fluorescence intensity (a.u.) |
| TGGATTGAGATATTTATTTATGATGATCACATCTGCACCTCGGAGTCACCTAGTGCAG | 9980 fluorescence intensity (a.u.) |
| TATCATCAATCCGCTAATTAACTGACAACGCATATTGGAGCGGAGTCACCTAGTGCAG | 29400 fluorescence intensity (a.u.) |
| TACGCATTGATTAGTTTTGTCAGGTTAGTATAGAATTTAACGGAGTCACCTAGTGCAG | 14000 fluorescence intensity (a.u.) |
| CCTAATTACTCCATGATTTGATAATATGACGCTACAGTAACGGAGTCACCTAGTGCAG | 25000 fluorescence intensity (a.u.) |
| TGATGATTTGATTTGATTTGATTCAATCTCCAAATCGATCCGGAGTCACCTAGTGCAG | 65100 fluorescence intensity (a.u.) |
| ACTTGACAGGAATTGCAGAAAGGCCCCTCGCCAAAACTCACGGAGTCACCTAGTGCAG | 30900 fluorescence intensity (a.u.) |
| TACAAATAGACTTGAATAAATGTTTATCTATTTTGTGTTGCGGAGTCACCTAGTGCAG | 16800 fluorescence intensity (a.u.) |
| ATTAATTATCTAATTAATTAATTAGCCCATCTGCTTACTTCGGAGTCACCTAGTGCAG | 65000 fluorescence intensity (a.u.) |
| AAATTAAATAACATGTGATTATGGCATACTGTAAGTAGTACGGAGTCACCTAGTGCAG | 12000 fluorescence intensity (a.u.) |
| TCTCTGTGATTGAAACCTTGTCTCTGAAATGCTTGAGGGCCGGAGTCACCTAGTGCAG | 55400 fluorescence intensity (a.u.) |
| AGCTGTTCCAATTATGAACTCACTAACTTTACATAGAGGTCGGAGTCACCTAGTGCAG | 3650 fluorescence intensity (a.u.) |
